An excerpt weighted towards active compounds, which were near 5.8% of everything screened.
PINK1 expr mod: PINK1 expression modulation. Potency, µM (top dose mostly 76.6 µM), actives largely listed as activators. PINK1 immunofluorescence, high-content cytometry, 24 h. 0.2% of 410,000 active. AID 624263; active = well fitted activation curve with a large enough effect; inconclusive = small, poorly fitted or top-dose-only effect; cell line not stated here; also: nearly all actives have a fitted effect of over 65% in size
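Cells are seeded, rested 12 hours, then given compound at five concentrations or DMSO for 24 hours. After fixation, blocking and antibody staining, PINK1 amount and mitochondrial localization are scored; CCCP serves as control.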
ALOX12 inh: blocks human arachidonate 12S-lipoxygenase; Potency, µM (highest dose often 108 µM), most hits filed as inhibitors; 1.1% of 580,000 active; P18054; AID 1671190; purified 12hLO, xylenol orange hydroperoxide absorbance
Target sequence (P18054 whole entry, looked up): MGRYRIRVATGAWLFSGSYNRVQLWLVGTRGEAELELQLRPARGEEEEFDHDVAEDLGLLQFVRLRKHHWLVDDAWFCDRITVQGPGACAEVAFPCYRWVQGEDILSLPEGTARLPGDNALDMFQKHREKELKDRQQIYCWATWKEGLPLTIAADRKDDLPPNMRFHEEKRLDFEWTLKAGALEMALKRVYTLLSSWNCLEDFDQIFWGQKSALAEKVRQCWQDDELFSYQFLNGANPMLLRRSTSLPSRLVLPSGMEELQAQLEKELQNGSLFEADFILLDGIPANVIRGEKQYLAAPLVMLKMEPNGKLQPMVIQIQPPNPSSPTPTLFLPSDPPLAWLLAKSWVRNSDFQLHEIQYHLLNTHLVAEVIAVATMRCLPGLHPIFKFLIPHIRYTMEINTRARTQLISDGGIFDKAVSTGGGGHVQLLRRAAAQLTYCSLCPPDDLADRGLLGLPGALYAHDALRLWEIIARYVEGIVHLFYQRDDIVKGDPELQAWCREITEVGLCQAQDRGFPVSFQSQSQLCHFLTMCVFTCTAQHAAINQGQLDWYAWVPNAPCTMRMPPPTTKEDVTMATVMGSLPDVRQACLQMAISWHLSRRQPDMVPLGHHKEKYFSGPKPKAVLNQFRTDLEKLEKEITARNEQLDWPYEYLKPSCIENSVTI
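Purified human 12hLO at 150 nM in 25 mM Hepes, 0.01% Triton X-100, pH 7.0, preincubated 15 min at room temperature with compound. Reaction started with 40 uM arachidonic acid, 30 min at room temperature. Hydroperoxide measured by Fe-xylenol orange, 573/405 nm absorbance ratio.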
SW480 rereplic: inducers of DNA re-replication in SW480 colon cancer cells. SW480 DNA re-replication, Hoechst DNA content imaging, 48 h. Potency, µM (top dose mostly 46.1 µM), actives largely listed as activators. 1.8% of 340,000 active. AID 624297; also: nearly all actives have a fitted effect of over 55% in size
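Compounds, transferred as 23 nL by pin tool, were incubated with cells for 48 hr; DNA content per nucleus was then quantified by Hoechst staining and fluorescence plate imaging.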
MCF10A rerep: inducers of DNA re-replication in MCF 10A breast cells. MCF 10A DNA re-replication, Hoechst nuclear intensity, 48 h. Potency, µM (doses to about 46.1 µM), usual class: activators. 2.9% of 350,000 active. AID 624296; also: nearly all actives have a fitted effect of over 50% in size
KB-3-1 cytotox: kills parental KB-3-1 adenocarcinoma cells | KB-3-1 viability, CellTiter-Glo ATP luminescence, 72 h | Potency, µM (top dose mostly 46.1 µM), most hits filed as cytotoxic | 1.4% of 400,000 active | AID 1347075; also: nearly all actives have a fitted effect of over 60% in size
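Screening of KB-3-1 cells (DMEM, 10% FBS, phenol-red free) ran from lowest to highest compound concentration; after 72 h at 37 °C viability was read luminescently and curves fitted.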
KB-V1 cytotox: KB-V1 MDR subline cytotoxicity; KB-V1 MDR cells viability, CellTiter-Glo, 72 h; Potency, µM (doses to about 46.1 µM), usual class: cytotoxic; 3.4% of 400,000 active; also: nearly all actives have a fitted effect of over 60% in size
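Following 72 h at 37 degrees C with compound, KB-V1 cell viability was read by CellTiter-Glo luminescence, medium being phenol-red-free DMEM plus 10% FBS; concentration-response parameters came from normalized, curve-fitted qHTS data.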
Of the large screens only hits and unclear results are named; the others gave an inactive call. Unless noted, calls follow the shape of the dose curve; as a rule, active = well fitted curve in the direction sought with a large enough effect; inconclusive = small, poorly fitted or top-dose-only effect, or another doubt; inactive = no such curve, though single readings can be large; an effect the other way counts as inactive or inconclusive.

Cc1[nH]c2c(C(=O)NC3CCCC3)cccc2c1C	none (no result: PINK1 expr mod, SW480 rereplic, MCF10A rerep, KB-3-1 cytotox, KB-V1 cytotox)
O=S(=O)(CCS(=O)(=O)c1ccccc1)c1ccccc1	SW480 rereplic 16µM, MCF10A rerep inconclusive
Cc1ccc(-c2c(C)sc(NC(=O)C3C4CCC(O4)C3C(=O)O)c2C(=O)OC(C)C)cc1 (stereo unspecified)	none
CCN1CCN(c2oc(/C=C/c3ccccc3OC)nc2C#N)CC1	none (no result: SW480 rereplic, MCF10A rerep, KB-3-1 cytotox, KB-V1 cytotox)
COC(=O)c1ccc(CNC(=O)C(C)Cl)cc1 (stereo unspecified)	none (no result: PINK1 expr mod, SW480 rereplic, MCF10A rerep, KB-3-1 cytotox, KB-V1 cytotox)
Clc1ccc(/C=C\c2nccc3c2[nH]c2ccccc23)cc1	PINK1 expr mod inconclusive, SW480 rereplic 9.2µM, MCF10A rerep 2.6µM, KB-V1 cytotox inconclusive
CCc1cc2c(=O)nc3n(c2s1)Cc1ccccc1/C3=C(/O)c1ccccc1Cl	MCF10A rerep 6.5µM
Cc1ccc(CN(C)C(=O)c2c(C)nn(-c3ccccc3)c2C)cc1	MCF10A rerep inconclusive
O=C(NN=C(Cc1ccccc1)Cc1ccccc1)c1ccccc1O	SW480 rereplic 18µM, KB-V1 cytotox inconclusive
N#Cc1cc2c(nc1SCC(=O)Nc1nccs1)CCCCC2	MCF10A rerep 3.7µM
CN(CC(=O)Nc1c(Cl)cccc1Cl)C(=O)CNC(=O)c1cccs1	none (no result: PINK1 expr mod, SW480 rereplic, MCF10A rerep, KB-3-1 cytotox, KB-V1 cytotox)
Cc1nc(N2CCC(C)CC2)c2c(C)c(C(=O)Nc3ccc(C)c(F)c3)sc2n1	none
Oc1[nH]c2ccccc2c1N=Nc1ccccc1Cl	PINK1 expr mod 32µM
COc1ccccc1CNc1nc(NCc2ccccc2F)c2sccc2n1	PINK1 expr mod inconclusive, KB-3-1 cytotox inconclusive, KB-V1 cytotox 18µM (no result: ALOX12 inh, SW480 rereplic, MCF10A rerep)
COc1ccc(-c2n[nH]c(C)c2-c2cscn2)c(O)c1	none
O=C(Nc1ccc(S(=O)(=O)NC2=NCCCCC2)cc1)c1ccc2ccccc2n1	KB-V1 cytotox 23µM
Cc1ccc(NC(=O)CSC2=Nc3ccccc3C3CC=NN23)c(C)c1 (stereo unspecified)	ALOX12 inh inconclusive, KB-V1 cytotox 13µM
CN(C)c1ccc(C(=O)N2CCC3(CC2)NC(=O)N(c2ccccc2)N3)cc1	ALOX12 inh 2.8µM (no result: PINK1 expr mod, SW480 rereplic, MCF10A rerep, KB-3-1 cytotox, KB-V1 cytotox)
COc1ccc(S(=O)(=O)C(C#N)c2nc3ccccc3nc2N2CCCC(C)C2)cc1 (stereo unspecified)	ALOX12 inh inconclusive, MCF10A rerep 12µM
CNC(=O)CN1C(=O)c2cccc3cccc1c23	none
CC(C)c1cc(Br)ccc1OCCCN1C(=O)NC(C)(C)C1=O	KB-3-1 cytotox inconclusive, KB-V1 cytotox 13µM
O=C(CCNS(=O)(=O)c1cccc2nonc12)N1CCN(c2cccc(Cl)c2)CC1	SW480 rereplic inconclusive, KB-V1 cytotox 10µM
N=C(N)c1ccc(OCCCOc2ccc(C(=N)N)cc2)cc1	none (no result: PINK1 expr mod, SW480 rereplic, MCF10A rerep, KB-3-1 cytotox, KB-V1 cytotox)
Cc1cc(Br)cc(Cl)c1OCC(=O)NC(=O)NCc1ccccc1	MCF10A rerep 18.4µM
NC(=O)c1ccc(NC(=O)COC(=O)/C=C/c2cn(-c3ccccc3)nc2-c2cccnc2)cc1	PINK1 expr mod inconclusive, SW480 rereplic 5.2µM
COCCCNC(=O)[C@H](CSCc1ccccc1)N1Cc2ccccc2C1=O	SW480 rereplic inconclusive
CCN(CC)S(=O)(=O)c1ccc(Cl)c(C(=O)N2CCCC2C(=O)O)c1 (stereo unspecified)	none (no result: PINK1 expr mod, SW480 rereplic, MCF10A rerep, KB-3-1 cytotox, KB-V1 cytotox)
Cc1cc(NS(=O)(=O)c2ccc(NC(=S)NC(=O)c3ccc(Br)cc3)cc2)no1	ALOX12 inh 10µM
Cc1ccsc1C(=O)N1CCCC(CCC(=O)N2CCN(c3ccccn3)CC2)C1 (stereo unspecified)	MCF10A rerep 6.51µM, KB-V1 cytotox inconclusive
O=C(CN1CCN(C(=O)c2cccnc2OCC(F)(F)F)CC1)Nc1ccccc1Cl	none (no result: PINK1 expr mod, SW480 rereplic, MCF10A rerep, KB-3-1 cytotox, KB-V1 cytotox)
CCN(CC)C(=O)CSc1nc(C)cc(C)c1C#N	none
O=c1[nH]c(Sc2ccc([N+](=O)[O-])cc2[N+](=O)[O-])nc2ccccc12	ALOX12 inh inconclusive, SW480 rereplic inconclusive, MCF10A rerep 6.5µM, KB-V1 cytotox inconclusive
